This assay is described as follows: cytotoxicity in LNCaP prostate cells – cell-based, cell event count, single point, cytotoxicity control for prostate differentiation activator project, confirmation (AID 1076).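 Further: counts scatter-gated live cells after medium removal discards detached dead cells.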 The note with it: LNCaP cell loss, flow cytometry event count, 4 d, stronger effect = lower value. Background: A flow cytometer gives signals particle by particle.

Activity calls are given as the source filed them.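 How the source made its calls: active means cell event count below 40, meaning activity score above 60 where score is 100 minus count; inactive means the rest.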

In the case of `O=C(Nc1cccc(Cl)c1)N1CCN(Cc2ccccc2)CC1`, the cell event count is 42 (inactive) (at 100 µM) and 132 (event count, at 10 µM).
The matching figures for `CCC(=O)N(Cc1ccco1)c1nc(-c2cc(OC)ccc2OC)cs1`: 227 (inactive) and 158.
For the compound `CCc1ccc(NC(=O)NCCN2CCc3ccccc3C2)cc1`, the cell event count reads like this: (at 100 µM) 6 (inactive); (event count, at 10 µM) 112.
The matching figures for `O=C(NCCCN1CCN(c2ccc(F)cc2)CC1)c1cccc(N2CCCC2=O)c1`: 206 (inactive) and 263.
On to `CCOc1ccccc1NC(=O)c1nc[nH]c1C(=O)Nc1ccccc1OCC`, for which the cell event count by setting is: (at 100 µM) 20 (inactive); (event count, at 10 µM) 248.
The matching figures for `CCOC(=O)N1CCC(=C2c3ccc(Cl)cc3CCc3cccnc32)CC1`: 7 (inactive) and 192.
The matching figures for `Cc1ccc(-c2noc(CCC(=O)NC3CCN(Cc4ccccc4)CC3)n2)cc1`: 9 (active) and 77.5.
As for `COc1cc2c(C(=O)NCCCN3CCN(c4cccc(Cl)c4)CC3)cn(C)c(=O)c2cc1OC`, the cell event count runs as follows: (at 100 µM) 15 (inactive); (event count, at 10 µM) 230.
The matching figures for `COc1ccc(OC)c(CNC(=O)CCNC(=O)Cn2ccc3ccccc3c2=O)c1`: 63 (inactive) and 73.
The matching figures for `CCOC(=O)N1CCN(C(=O)C2CCCN(Cc3nc(-c4ccc(Cl)cc4)oc3C)C2)CC1` (stereo not drawn): 10 (inactive) and 126.
The matching figures for `CCOC(=O)c1cc2c(=O)n3ccccc3nc2n(CCCOC)c1=NC(=O)c1cccnc1`: 223 (inactive) and 144.
As to `Cc1ccc(Cn2ccc(NC(=O)c3cc(-c4ccc(Br)cc4)on3)n2)cc1`, the cell event count runs as follows: (at 100 µM) 257 (inactive); (event count, at 10 µM) 132.
Regarding `CCOC(=O)Cn1nc(-c2ccc(Cl)cc2)cc1N`, the cell event count is, setting by setting: (at 100 µM) 70 (inactive); (event count, at 10 µM) 22.
The matching figures for `CCN(CC)CCNC(=O)c1nn(-c2ccc(C)cc2)c(=O)c2c1c1ccccc1n2C`: 18 (inactive) and 136.

The values are drawn from PubChem BioAssay AID1076 (NMMLSC, 2008).
